# Assay results taken from article PMC5540273 (PLoS ONE, 2017).
# Experiments:
# Conditions in all cases: concentration: 1 μM, replicates: in singlicate; n = 1
# PRKD3 = system: PRKD3
# PRKG1 = system: PRKG1
# PRKG2 = system: PRKG2
# PRKR = system: T1, PRKR
# T1 construct: gene EIF2AK2
# PRKX = system: PRKX
# PRP4 = system: PRP4
# PYK2 = system: T2, PYK2
# T2 construct: gene PTK2B
# QSK = system: QSK
# RAF1 = system: RAF1
# RET = system: RET
# 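Also: KINOMEscan kinase panel screen.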
SMILES,%Inh (PRKD3) [%],%Inh (PRKG1) [%],%Inh (PRKG2) [%],%Inh (PRKR) [%],%Inh (PRKX) [%],%Inh (PRP4) [%],%Inh (PYK2) [%],%Inh (QSK) [%],%Inh (RAF1) [%],%Inh (RET) [%]
Cc1cccc(Nc2nc(NCCN)ncc2C(N)=O)c1 [GSK1292139],100,9,0,3,35,41,66,20,3,14
COC(=O)Nc1nc2cc(Oc3ccc(NC(=O)Nc4cccc(SC)c4)cc3)ccc2[nH]1.Cl [GW697999],18,1,17,0,24,28,0,0,92.6,99.8
Cc1cccc(Nc2nc(N[C@H]3CCCC[C@H]3N)ncc2C(N)=O)c1.Cl [GSK986310],58,20,0,30,25,1,71,18,3,76
Cc1ccc(Nc2ccnc(Nc3ccc(C)c(F)c3)n2)cc1O.Cl [GW582868],0,0,0,0,0,27,1,0,12,67
CCn1cnc2c(NCc3ccccc3)ncnc21 [SKF-96418],0,0,0,8,0,41,0,10,17,0
COc1cccc(C2=C(Nc3cccc(O)c3)C(=O)NC2=O)c1 [SB-390771],7,9,81,15,20,41,43,0,20,1
COc1ccc(NC(=O)c2ccoc2)cc1-c1ccc(C(=O)NCC2CC2)cc1 [GW810437],0,0,0,0,0,0,7,12,0,0
Nc1ncc(-c2cn[nH]c2)c2scc(-c3ccc4c(c3)CCN4C(=O)Cc3ccccc3)c12 [GSK2593067],11,27,0,0,21,0,9,9,0,34
COc1ccc(C)c(Nc2ccnc(Nc3ccc(-c4cnc[nH]4)cc3)n2)c1.Cl [GW784041],0,0,12,0,0,0,5,0,27,0
COc1ccc(C2=C(Nc3cccc(O)c3)C(=O)NC2=O)cc1 [SB-390766],0,0,0,0,0,49,0,12,96.2,25
CCn1c(-c2nonc2N)nc2c(-c3ccccc3)ncc(OCCCN)c21.O=C(O)C(F)(F)F.O=C(O)C(F)(F)F [GSK260205],100,5,95.7,0,28,27,6,27,6,91.7
CCNC(=O)/C=C/c1n[nH]c2cc(Sc3ccccc3C(=O)NC)ccc12,0,14,2,0,3,0,0,0,0,80
c1ccc(Oc2ccc(Nc3ccnc4cc(-c5ccc(CN6CCCCC6)o5)ccc34)cc2)nc1 [GW567143],0,6,0,0,7,2,0,27,0,11
Cl.Cl.NCC(NC(=O)c1cc(-c2cccnc2)c(-c2ccnc3[nH]ccc23)s1)c1ccccc1 (stereo not drawn) [GSK1323434],34,45,68,0,56,29,10,13,12,28
COC(=O)Nc1nc2ccc(Oc3ccc(NC(=O)Nc4cc(C(F)(F)F)ccc4F)cc3)cc2[nH]1.Cl [GW654607],15,9,10,3,10,0,15,28,91.3,100
O=C(O)C(F)(F)F.O=c1[nH]ccc2nc(N[C@@H]3CCNC3)nc(Nc3cc(Cl)cc(Cl)c3)c12 [GSK2188764],96.5,61,98.5,76,95,63,98.8,38,0,51
CN(C)c1ncnc2nc[nH]c12 [SKF-31736],0,19,0,0,0,0,0,27,0,0
Cl.N#CCc1ccc(Nc2nccc(Nc3ccc(Oc4ccccc4)cc3)n2)cc1 [GW639905],53,0,0,0,10,16,8,1,6,38
CN(c1ccc2c(c1)nc(NCc1ccccc1)n2C)c1ccnc(Nc2ccc(CS(C)(=O)=O)cc2)n1.Cl [GW811603],0,3,4,1,0,22,21,0,97.5,99.9
Cc1ccccc1CC(=O)N1CCc2cc(-c3cn(C)c4ncnc(N)c34)ccc21 [GSK2603346],0,0,0,0,0,0,0,4,0,36
CC(C)c1nc(-c2ccc(F)c(NS(=O)(=O)c3c(F)cccc3F)c2)c(-c2ccnc(Nc3ccc(N4CCOCC4)nc3)n2)s1 [GSK1804250],100,1,1,35,23,2,50,32,95.3,89
CN(C)CCNS(=O)(=O)c1ccc(-c2ccnc3[nH]ccc23)cc1 [GSK977620],11,95.4,97.4,0,68,0,20,8,1,2
Cc1ccc(-c2ccc3occ(-c4ccc(S(C)=O)cc4)c3c2)nn1 (stereo not drawn),0,14,0,0,0,13,0,0,6,0
CC(C)(C)c1ccc(C(=O)Nc2cn3cc(-n4ccnc4)ccc3n2)cc1,0,0,7,0,41,22,8,0,10,0
Cl.Cl.NC(CNC(=O)c1cc(Br)c(-c2ccnc3[nH]ccc23)s1)c1ccccc1 (stereo not drawn) [GSK1322949],62,98.5,98.4,6,92.5,87,32,22,0,30
CN1CCN(Cc2ccc(NC(=O)Nc3ccc(N(C)c4ccnc(Nc5ccc(CS(C)(=O)=O)cc5)n4)cc3)cc2)CC1.Cl [GW827654],0,0,0,0,22,33,88,0,0,100
COc1cccc2c(-c3ccncc3)c(-c3ccc(F)cc3)nn12 [GW468513],43,0,0,0,10,25,12,0,33,22
CC(C)c1nc(-c2cccc(NS(=O)(=O)c3c(F)cccc3F)c2)c(-c2ccnc(Nc3ccc(N4CCOCC4)nc3)n2)s1.Cl [GSK1723980],100,0,0,29,7,0,25,82,99.4,99.6
CNc1nccc(-c2ccc3c(N)n[nH]c3c2)n1 [GSK2206003],35,25,76,8,53,32,12,0,0,80
O=C1NC(=O)C(c2ccccc2Cl)=C1Nc1cccc(Cl)c1 [SB-342409],22,0,0,0,15,0,5,5,37,1
